# Measured values reported in PubChem BioAssay AID488969 (Vanderbilt High Throughput Screening Facility, 2010).
# In all, about 110,000 compounds were measured (“z-score”: median about -0.1, highest 2% from about 2 on). This excerpt belongs to a sample that is enriched for the highest values. Activity calls are given as the source filed them.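 Rule for the calls: active = z-score in the third read window above 3 or below -3; inactive = the rest.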
# Target: Metabotropic glutamate receptor 8 (Rattus norvegicus) (UniProt P70579)
# Sequence (P70579 whole entry, looked up): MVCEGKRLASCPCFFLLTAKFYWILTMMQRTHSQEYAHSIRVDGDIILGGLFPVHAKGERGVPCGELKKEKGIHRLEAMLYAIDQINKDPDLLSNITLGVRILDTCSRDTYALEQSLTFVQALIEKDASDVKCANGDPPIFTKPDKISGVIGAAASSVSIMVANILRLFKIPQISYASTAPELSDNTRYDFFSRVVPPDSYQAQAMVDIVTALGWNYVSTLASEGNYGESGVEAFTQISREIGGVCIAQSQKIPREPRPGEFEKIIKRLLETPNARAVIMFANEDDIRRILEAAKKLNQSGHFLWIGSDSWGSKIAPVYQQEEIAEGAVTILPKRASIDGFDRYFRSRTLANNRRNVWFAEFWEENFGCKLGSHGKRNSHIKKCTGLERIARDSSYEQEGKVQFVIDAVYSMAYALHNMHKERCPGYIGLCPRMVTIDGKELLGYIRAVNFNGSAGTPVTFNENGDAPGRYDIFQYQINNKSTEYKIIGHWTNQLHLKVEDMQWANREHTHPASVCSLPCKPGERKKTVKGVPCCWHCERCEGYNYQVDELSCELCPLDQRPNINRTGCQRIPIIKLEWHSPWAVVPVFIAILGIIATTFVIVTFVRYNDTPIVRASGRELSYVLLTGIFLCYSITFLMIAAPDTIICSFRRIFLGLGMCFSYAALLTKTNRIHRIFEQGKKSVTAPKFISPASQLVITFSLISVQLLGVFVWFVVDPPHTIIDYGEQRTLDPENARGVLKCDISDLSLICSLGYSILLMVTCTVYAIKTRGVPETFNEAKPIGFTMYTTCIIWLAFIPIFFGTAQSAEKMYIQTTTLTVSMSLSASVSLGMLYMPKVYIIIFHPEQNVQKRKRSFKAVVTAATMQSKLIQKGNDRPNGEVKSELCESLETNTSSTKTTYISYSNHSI
# Test: rat mGluR8 modulators via GIRK flux, primary screen, cell-based, thallium flux, HTS (AID 488969)
# Settings: HEK293 rat mGluR8, GIRK (G protein-gated inwardly rectifying potassium channel) thallium flux, FluoZin2; at 10 µM; stronger effect = higher value; submaximal glutamate (EC20) added with thallium
row,Compound,z-score
1,NC(=O)N/N=C\c1cc(Br)ccc1O,-0.265
2,O=C(CN1C(=O)c2ccccc2C1=O)N1CCN(c2nnc(-c3ccccc3)c3ccccc23)CC1,0.179
3,CCOC(=O)N1CCC(NC(=O)c2cc3c(=O)n(C)c4ccccc4c3n2C)CC1,-0.597
4,O=C1CCCN1CN(C(=O)c1ccc2c(c1)OCO2)c1cccc(Cl)c1,-0.21
5,Cn1c(C23CC4CC(CC(C4)C2)C3)n[nH]c1=S,0.216
6,C/C(=N\NC(=O)C(=O)Nc1cccc(C(F)(F)F)c1)c1ccc(Cl)s1,0.376
7,COc1ccc(C(=O)NC(=S)NNC(=O)CCc2ccccc2)cc1,3.38 (active)
8,CC(C)Oc1ccc(C(=O)NC2(C(F)(F)F)N=C3SCCN3C2=O)cc1 (centres undefined),0.873
9,CCN1C(=O)/C(=C/c2ccc(N3CCCC3)cc2)NC1=S,1.3
10,NC(=O)C1CCCN(S(=O)(=O)c2ccccc2)C1 (centres undefined),-0.127
11,CCOc1ccc(NC(=O)CC2C(=O)N(C)C(=S)N2CCCc2ccccc2)cc1 (centres undefined),0.36
12,COC(=O)c1ccccc1NC(=O)C1CC(c2ccccc2O)=NO1 (centres undefined),2.57
13,COc1ccc(OC)c(N(CC(=O)Nc2cccnc2)S(=O)(=O)c2ccccc2)c1,-0.398
14,Nc1cc(-c2ccc(Cl)cc2)nn1S(=O)(=O)c1ccc(Cl)cc1,-0.0623
15,O=C(Nc1ccc(Cn2cccn2)cc1)c1ccc(COc2ccccc2Br)cc1,-0.0941
16,FC(F)(F)c1cccc(-c2nnc3ccc(C(F)(F)F)cn23)c1,0.312
17,Nc1nnnn1/N=C/c1ccc(N2CCCCC2)c([N+](=O)[O-])c1,1.18
18,CCOc1cc(C)c(S(=O)(=O)NC2CCCCC2)cc1C,-0.571
19,COc1ccc(N(C(=O)Cn2nnc(-c3ccc(Cl)cc3)n2)C(C(=O)NCC2CCCO2)c2ccc(C)cc2)cc1 (centres undefined),-0.126
20,COc1ccc(NC(=O)CSc2nc3ccccc3c(=O)n2Cc2cccs2)c(OC)c1,0.00897
21,C=CCn1c(SCC)nc(O)cc1=O,-0.0583
22,Cc1ccc(C(=O)NCCCn2ccnc2)cc1[N+](=O)[O-],0.161

row,Compound,z-score
1,Cc1ccc(C(=O)CSc2nnc(COc3ccc(C#N)cc3)n2-c2ccccc2)cc1,0.655
2,c1ccc(CN2CCOCC2)cc1,0.378
3,Cc1cccc(NC(=O)c2cc3ccccc3o2)c1,-1.37
4,O=C1C(C=NCc2ccccn2)=C(O)c2ccccc21,-0.00613
5,COCCN(CCOC)C(=O)CCn1c(=O)oc2ccccc21,0.976
6,O=C(NCCc1ccccc1)c1ccco1,-0.2
7,CCc1nnc(NC(=O)CSc2nnc(-c3ccccc3O)n2CC)s1,-0.195
8,C/C(CC(=O)NC(C)C)=N\NC(=O)COc1cc(C)c(Br)cc1Br,6.24 (active)
9,O=C(COc1ccccc1)OCc1csc(Nc2ccccc2)n1,-0.693
10,O=C(COc1cccc(Br)c1)NN=C1c2ccccc2-c2ccccc21,0.184
11,CC1CCCCC1NC(=O)COn1nnc2ccc(Cl)cc21 (centres undefined),-0.171
12,O=c1[nH]c2ccc(Cl)cc2c(=O)n1Cc1ccco1,5.27 (active)
13,CCc1ccc(C2C(C#N)=C(N)C(C#N)(C#N)C3=CCC(C(C)(C)C)CC32)cc1 (centres undefined),-0.0406
14,CCOc1cc2[nH]c(=S)n(CCN3CCCCC3C)c(=O)c2cc1OCC (centres undefined),0.258
15,CCN1CCCC1CNC(=O)CS(=O)(=O)Cc1nc(-c2ccccc2C)oc1C (centres undefined),1.21
16,CN(C)CCN1C(=O)C(O)=C(C(=O)c2cc3ccccc3o2)C1c1ccc(N(C)C)cc1 (centres undefined),-0.145
17,CC(=O)c1c(N2CCCC2)[nH]c(-c2ccccc2)nc1=S,14.8 (active)
18,Cc1ccc(C2CC2C(=O)NNC(=S)Nc2ccc(Cl)cc2)cc1 (centres undefined),4.55 (active)
19,COc1ccccc1N1CCN(C(CNC(=O)c2ccc3c(c2)OCO3)c2cccnc2)CC1 (centres undefined),0.0309
20,CCn1c2ccccc2c2nnc(SCC(=O)OCN3C(=O)c4ccccc4C3=O)nc21,-0.087
21,CCOc1[nH]n(-c2ccc(Cl)cc2)c(=O)c1C=Nc1ccc(C)cc1,-0.176
22,O=C1c2ccccc2CC1(Cc1ccccc1)Cc1ccccc1,-0.201

row,Compound,z-score
1,CCCCn1c(NC(=S)Nc2ccccc2)nc2ccccc21,2.55
2,OCCCc1nc2n(n1)C(c1ccccc1Cl)C=C(c1cccs1)N2 (centres undefined),-1.48
3,COC(=O)C1CCCN1C(=O)c1cccs1 (centres undefined),5.05 (active)
4,CC1=C(C(N)=O)C(c2cccnc2)n2nc(-c3cccc(Cl)c3)nc2N1 (centres undefined),0.192
5,CNc1ccccc1-n1ccc(-c2ccccc2)n1,1.11
6,O=C(NCc1cccs1)c1cccnc1Cl,-0.317
7,O=c1oc2ccccc2cc1-c1csc(Nc2nc3c(F)cccc3s2)n1,0.848
8,Cn1c(=O)oc2cc(S(=O)(=O)NCCN3CCN(c4ccccc4F)CC3)ccc21,-0.14
9,Cc1cnc(C(=O)OCC(=O)Nc2ccc(C)c(S(=O)(=O)N3CCCCC3)c2)cn1,-1
10,CCC(CCC(=O)Nc1ccc(S(N)(=O)=O)cc1)C(=O)O (centres undefined),0.735
11,CC(=O)c1cccc(NC(=S)NC(=O)c2ccccc2)c1,1.63
12,Cc1ccc(/C=N/NC(=S)N2CCOCC2)cc1,4.72 (active)
13,Cc1nc(C)c(C(=O)N/N=C/c2cn(C)c3ccccc23)s1,0.0943
14,S=c1nc(-c2ccc(Br)cc2)oc2c1CCCC2,4.2 (active)
15,Cc1ccccc1C(=O)NC(C(=O)Nc1nc2c(s1)CCCC2)C(C)C (centres undefined),-0.323
16,CCN(CC)CCCNc1oc(-c2ccc(OC)c(OC)c2)nc1C#N,-0.222
17,CCN(CC)CC(O)COc1ccc2c(c1)OCO2 (centres undefined),-0.199
18,CC(C)(C)C(=O)Nc1cc(NC(=O)C(C)(C)C)cc(C(=O)Nc2cc(C(=O)O)cc(C(=O)O)c2)c1,0.00761
19,O=C(CSc1nnc(-c2ccccc2)n1Cc1ccco1)Nc1ccc(S(=O)(=O)N2CCCC2)cc1,-1.61
20,CC12CC3CC(C)(C1)CC(C(=O)NC(=S)N1CCOCC1)(C3)C2,3.1 (active)
21,COc1ccc(NC(=O)C23CC4CC(C2)CC(n2cnc(Br)n2)(C4)C3)cc1Cl,-0.254
22,Cc1cc(NC(c2ccc(Cl)cc2)c2ccc3cccnc3c2O)no1 (centres undefined),1.61

row,Compound,z-score
1,Cc1cccc(-n2c(SCc3cc(=O)n4ccsc4n3)nc3ccccc3c2=O)c1,-0.276
2,CC(=O)N(Cc1ccc(F)cc1)C1=C(NCc2ccccc2)C(=O)c2ccccc2C1=O,2.03
3,O=C(COC(=O)c1ccc([N+](=O)[O-])s1)Nc1ccccc1,-0.0827
4,N/C(=N\OC(=O)c1cccc(Br)c1)c1ccc(Br)cc1,-0.325
5,CNC(=S)NN(c1ccccc1)c1ccccc1,-0.0349
6,COc1ccc2c(c1)NC1(O)c3ccccc3C(=O)C21O (centres undefined),0.297
7,O=C(O)c1ccc(NC(=S)NC2CCCCC2)cc1,0.13
8,CCOc1ccc2oc(-c3ccccc3)c(C(=O)N3CCN(CCO)CC3)c2c1,-0.457
9,COC(=O)c1cnn(-c2cc(Oc3cccc(C)c3)ncn2)c1N,0.309
10,O=C(c1ccccc1CCc1ccccc1)N1CCN(c2ccccn2)CC1,2.38
11,O=C(COC(=O)Cc1c(Cl)cccc1Cl)NCCC1=CCCCC1,-0.34
12,CCOC(=O)Cc1csc(NC(=O)Nc2ccccc2)n1,3.05 (active)
13,CCCC(=O)n1nc(-c2ccccc2)nc1N,9.34 (active)
14,CC(=O)c1cccc(N(CC(=O)Nc2cccnc2)S(C)(=O)=O)c1,0.179
15,Cc1cc(N2CCCCC2)nc2ccc(NC(=O)c3ccc(Br)o3)cc12,-1.58
16,Cc1onc(-c2ccccc2)c1C(=O)Nc1ccc(N2CCOCC2)cc1,-0.074
17,Cc1ccc2oc(-c3cccc(NC(=S)NC(=O)c4cccs4)c3)nc2c1,3.78 (active)
18,O=C(Nc1ccc(F)cc1)c1ccccc1,-0.000317
19,CCOc1ccc(-c2nc(-c3cccnc3)no2)cc1OCC,0.841
20,COc1cccc(C(CC(=O)Nc2cccc3ccccc23)NC(=O)c2ccccc2)c1 (centres undefined),2.17
21,COc1ccc(CSc2nc3ccccc3[nH]2)cc1,0.53
22,CCNC(=S)NNC(=O)c1cccs1,-0.146

row,Compound,z-score
1,CCOC(=O)C1C(=O)C=C(c2cccc(NS(C)(=O)=O)c2)CC1c1ccco1 (centres undefined),-0.737
2,CCC(=O)N/C(=N/c1nc(C)cc(C)n1)Nc1cccc(OC)c1,0.0375
3,CC1CCCCN1CC(=O)Nc1ccc(Oc2ccccc2)cc1 (centres undefined),3.58 (active)
4,O=C(NC(=S)Nc1ccccn1)c1cncc(Br)c1,0.829
5,Cc1nc(C)c(C(=O)Nc2cccc(Cl)c2)o1,0.108
6,O=C(COC(=O)COc1ccccc1Cc1ccccc1)Nc1cccnc1Cl,-0.941
7,CCc1ccc(OCC(=O)N/N=C/c2cc([N+](=O)[O-])ccc2N2CCOCC2)cc1,0.198
8,O=C(Nc1nnc(-c2ccc(Cl)cc2)o1)c1ccccc1Br,5.35 (active)
9,CC(C)c1nc(NCCN2CCOCC2)c(C#N)c2c1COC(C)(C)C2,-0.502
10,CC1CC(=S)Nc2ccccc2N1Cc1ccccc1 (centres undefined),1.32
11,CC(Oc1ccc2ccccc2c1)C(=O)NNC(=S)NC(=O)c1ccco1 (centres undefined),4.46 (active)
12,Cc1ccc(Nc2nc(Oc3ccc(=O)[nH]n3)nc(N(C)C)n2)cc1,-0.00557
13,CCOC(=O)C1=C(C)NC(=O)C(C(N)=O)C12CCCC2 (centres undefined),-0.24
14,CCN(CC)CC(O)COc1ccc2c(c1)c(C(C)=O)c(C)n2-c1ccccc1 (centres undefined),2.25
15,O=C(NC(=S)NCC1COc2ccccc2O1)c1ccccc1 (centres undefined),6.58 (active)
16,CC(C)c1nc(NCc2ccccc2)c(C#N)c2c1CCCC2,-0.133
17,COc1ccc(OCCCN2CCCC(C)C2)cc1 (centres undefined),0.314
18,O=C(NCC1CCCO1)C(c1cccs1)N(C(=O)Cn1nnc(-c2cccs2)n1)C1CCCC1 (centres undefined),-0.378
19,COc1ccc(C/C(C)=N/NC(=S)Nc2ccc(C(C)C)cc2)cc1,0.256
20,O=C(NC1CCCCC1)N(Cc1nc2ccccc2c(=O)[nH]1)C1CCCC1,0.129
21,O=C1C=C(NCc2ccccc2)CCC1,-0.0868
